In PubChem BioAssay:
The source made the active and inactive calls.

assay: JC-1 mitochondrial signal, unstimulated adipocytes – cell-based, JC-1 fluorescence, 3T3-L1 adipocytes, 24 h, 100 nL compound, profiling panel (AID 1168); conditions: JC-1 mitochondrial fluorescence, higher = more signal, called active from +8 up or from −8 down
Also: test concentration not given here.

Q: With `COc1ccc(COC(=O)NN=C2C[C@@H](O)[C@@H](O)[C@@H]3[C@@H]4C(=O)N(c5cccc(Oc6ccccc6)c5)C(=O)[C@@H]4CC[C@H]23)cc1` as the compound, how does the z-score read?
A: The z-score was -1.78 (inactive).

Q: For `COc1ccc(OC[C@@H]2CC3[C@@H](c4ccc(Br)cc4)[C@H](C)CC[C@H]3C(=O)O2)cc1` (stereo partly specified), which z-score is on record?
A: Its z-score is 0.533 (inactive).

Q: Which z-score does the source give for `COC(=O)[C@H](C)NC(=O)CCC1CC(OC(=O)NCc2cccc3ccccc23)CC2(CCCC(COC(=O)NCCc3ccccc3OC)O2)O1` (stereo partly specified) here?
A: The z-score was -0.309 (inactive).

Q: Which z-score does the source give for `COc1ccc(OC[C@@H](CO)OC)cc1` here?
A: Its z-score is -0.321 (inactive).

Q: With `COc1ccc(COC(=O)NN=C2C[C@@H](O)[C@@H](O)[C@@H]3[C@@H]4C(=O)N(C[C@@H]5CCCO5)C(=O)[C@@H]4CC[C@@H]23)cc1` as the compound, how does the z-score read?
A: Its z-score is 0.658 (inactive).

Q: Which z-score does the source give for `CCOC(=O)[C@H](CC(C)C)NC(=O)CCC1CC(OC(=O)NCc2ccc3c(c2)OCO3)CC2(CCCC(COC(=O)NCCOc3ccccc3)O2)O1` (stereo partly specified) here?
A: Its z-score is 0.278 (inactive).

Q: With `C=CC[C@@H]1C=C[C@H](ON=C(C)CCN2CCCCc3nc(C)c(C)cc32)[C@@H](CO)O1` as the compound, how does the z-score read?
A: The z-score was -1.84 (inactive).

Q: Which z-score does the source give for `C[C@@H](c1ccccc1)N1C(=O)[C@H]2[C@H]3[C@H](O)[C@H](O)CC(=NOC[C@@H](O)COCc4ccco4)[C@H]3CC[C@H]2C1=O` here?
A: Its z-score is -0.387 (inactive).

Q: With `COc1ccc(O[C@H]2C=C[C@@H](C#Cc3ccccc3)O[C@@H]2CO)cc1` as the compound, how does the z-score read?
A: Its z-score is -0.252 (inactive).

Q: For `COC(=O)[C@@H]1CC[C@H](C)[C@@H](c2ccc(Br)cc2)N1C[C@@H](O)CN=[N+]=[N-]`, which z-score is on record?
A: Its z-score is 0.866 (inactive).

Q: Which z-score does the source give for `CC(C)=CCCC(C)=CCON=C1C[C@@H](O)[C@@H](O)[C@@H]2[C@@H]3C(=O)N(Cc4ccc5c(c4)OCO5)C(=O)[C@@H]3CC[C@@H]12` here?
A: The z-score was 0.581 (inactive).

assay: JC-1 mitochondrial signal, unstimulated myeloma cells – cell-based, JC-1 fluorescence, RPMI8226, 24 h, 100 nL compound, profiling panel (AID 1169); conditions: JC-1 mitochondrial potential fluorescence, higher = more signal

Q: For `C=CC[C@@H]1C=C[C@H](ON=CC[C@@H]2C=C[C@H](OC(C)=O)[C@@H](COC(C)=O)O2)[C@@H](CO)O1`, which z-score is on record?
A: The z-score was -0.131.

Q: For `C=CC[C@@H]1C=C[C@H](ON=C(C)CCN2CCCc3nc(C)c(C)cc32)[C@@H](CO)O1`, which z-score is on record?
A: Its z-score is -0.989.

Q: For `CC(=O)OC[C@H]1O[C@H](CC=NO[C@H](C)c2cn([C@@H]3COC[C@H]3O)nn2)C=C[C@@H]1OC(C)=O`, which z-score is on record?
A: The z-score was 0.418.

Q: With `CC(=O)OC[C@H]1O[C@H](CCON=C(C)CCN2CCCc3nc(C)c(C)cc32)C=C[C@@H]1OC(C)=O` as the compound, how does the z-score read?
A: Its z-score is 1.03.

Q: Which z-score does the source give for `CO[C@H]1COC(=O)[C@H](CCSC)NC(=O)CC=C[C@@H](C)[C@H](OC)COC(=O)[C@@H](OCc2ccccc2)C=C[C@@H]1C` here?
A: The z-score was 0.759.

Q: Which z-score does the source give for `CN1CCc2nc(-c3ccccc3)c(-c3ccccc3)cc2C1` here?
A: Its z-score is 0.344.

Q: Which z-score does the source give for `CON=C(C)CCN1CCc2nc(-c3ccccc3)c(-c3ccccc3)cc2C1` here?
A: Its z-score is -0.0566.

Q: Which z-score does the source give for `CCN1C(=O)[C@H]2[C@@H]3C(=CC[C@H]2C1=O)C(=O)[C@H]1O[C@H]1[C@H]3O` here?
A: The z-score was -0.991.

Q: With `CC(C)C(=O)N[C@H]1CCCN1C(=O)C=Cc1ccccc1` as the compound, how does the z-score read?
A: The z-score was 0.6.

Q: Which z-score does the source give for `CCOC(=O)[C@H](CC(C)C)NC(=O)CCC1CC(OC(=O)NCc2ccc3c(c2)OCO3)CC2(CCCC(COC(=O)NCCC(C)C)O2)O1` (stereo partly specified) here?
A: The z-score was -0.938.

Q: Which z-score does the source give for `COC(=O)CC=C[C@@H](C)[C@@H](C=NOC[C@@H](O)COCc1ccco1)NS(=O)(=O)c1ccc(C)cc1` here?
A: The z-score was -0.655.

Q: With `CON=C(C)CCN1CCCCc2nc(C)c(C)cc21` as the compound, how does the z-score read?
A: Its z-score is -0.174.

Q: Which z-score does the source give for `CC(=O)OC[C@H]1O[C@H](CCON=C(C)C)C=C[C@@H]1OC(C)=O` here?
A: Its z-score is 0.636.

Q: For `O=C1CCCC=C1C(O)C1CCCCC1` (stereo unspecified), which z-score is on record?
A: Its z-score is -0.121.

Q: With `COC(=O)CC=C[C@@H](C)[C@@H](C=NOC[C@@H](C)[C@H](OCc1ccccc1)C(C)C)OC` as the compound, how does the z-score read?
A: Its z-score is -0.151.

Q: Which z-score does the source give for `COC(=O)[C@H](C)NC(=O)CC=C[C@@H](C)[C@@H]1C=C[C@H](O)[C@@H](CO)O1` here?
A: Its z-score is 0.685.

Q: Which z-score does the source give for `C[C@@H](c1ccccc1)N1C(=O)[C@H]2[C@H]3[C@H](O)[C@H](O)CC(=NOCc4ccccc4)[C@@H]3CC[C@H]2C1=O` here?
A: The z-score was -0.0343.

Q: For `O=C1[C@H]2[C@H]3[C@H](O)[C@H](O)CC(=NOC[C@@H](O)COCc4ccco4)[C@@H]3CC[C@H]2C(=O)N1Cc1ccc2c(c1)OCO2`, which z-score is on record?
A: The z-score was 0.727.

Q: Which z-score does the source give for `CCCNC(=O)OC[C@H]1O[C@H](CCON=C2C[C@@H](O)[C@@H](O)[C@@H]3[C@@H]4C(=O)N(CC)C(=O)[C@@H]4CC[C@@H]23)C=C[C@@H]1Oc1ccc(OC)cc1` here?
A: Its z-score is 0.195.

Q: With `CC(C)CON=C1C[C@@H](O)[C@@H](O)[C@@H]2[C@@H]3C(=O)N(Cc4ccc5c(c4)OCO5)C(=O)[C@@H]3CC[C@@H]12` as the compound, how does the z-score read?
A: Its z-score is 0.492.
